From PubChem BioAssay AID2284082 (EPA ToxCast)
Results filed as inconclusive are left out. Activity calls are given as the source filed them. Rule for the calls: active = hit-call score of the fitted dose curve at least 0.9, where 1 is the maximum; inconclusive = response in the unintended direction; inactive = score below 0.9.

These compounds were tested against human Akt2 (PKBbeta) AGC Kinase, AKT2 (gene 208) (UniProt P31751) (assay: ERF_FR_ENZ_hAKT2: Eurofins (ERF) Enzymatic Radiometric [Km ATP] KinaseProfiler LeadHunter Assay for human Akt2 (PKBbeta) AGC Kinase).
Method: ERF_FR_ENZ_hAKT2 is a biochemical, single-readout assay that uses extracted gene-proteins in a cell-free assay. Measurements were taken 0.5 hour after chemical dosing in a 96-well plate. See Akt2 (PKBbeta) Human AGC Kinase Enzymatic LANCE Assay [Km ATP], Cerep.ERF_FR_ENZ_hAKT2 is an assay component calculated from the ERF_FR_ENZ_hAKT2 assay. It is designed to measure enzyme activity using a type of enzyme reporter as detected by fluorescence intensity with LANCE technology.Data from the assay component ERF_FR_ENZ_hAKT2 was analyzed at the assay endpoint, ERF_FR_ENZ_hAKT2, in the positive analysis fitting direction relative to DMSO as the negative control and baseline of activity. Using a type of enzyme reporter, loss-of-signal activity can be used to understand changes in enzymatic activity as they relate to gene AKT2. To generalize the intended target to other relatable targets, this assay endpoint is annotated to the kinase intended target family, where the subfamily is serine/threonine kinase.
PKBb (h) is incubated with 8 mM MOPS pH 7.0, 0.2 mM EDTA, 30 uM […], 10 mM MgAcetate and [g- 33P]-ATP (specific activity and concentration as required). The reaction is initiated by the addition of the Mg/ATP mix. After incubation for 40 minutes at room temperature, the reaction is stopped by the addition of phosphoric acid to a concentration of 0.5%. […]

Sequence of human Akt2 (PKBbeta) AGC Kinase, AKT2 (gene 208) (P31751 whole entry, looked up): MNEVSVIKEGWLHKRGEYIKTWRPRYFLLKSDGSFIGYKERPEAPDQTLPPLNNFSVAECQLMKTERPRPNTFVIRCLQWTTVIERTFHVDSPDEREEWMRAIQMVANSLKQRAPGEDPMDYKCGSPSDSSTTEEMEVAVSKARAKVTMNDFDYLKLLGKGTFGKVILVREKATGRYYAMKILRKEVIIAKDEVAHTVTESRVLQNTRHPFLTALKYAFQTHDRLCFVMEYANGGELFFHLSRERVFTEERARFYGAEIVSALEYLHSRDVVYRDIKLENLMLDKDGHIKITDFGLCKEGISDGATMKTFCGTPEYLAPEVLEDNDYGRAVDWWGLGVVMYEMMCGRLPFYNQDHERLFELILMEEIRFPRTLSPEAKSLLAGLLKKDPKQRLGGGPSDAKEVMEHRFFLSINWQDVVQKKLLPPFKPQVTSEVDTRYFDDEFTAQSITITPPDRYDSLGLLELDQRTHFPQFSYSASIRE

Compound | outcome
Oc1ccc(O)cc1 | inactive
